A short description of assay [1]: Nuclear factor erythroid 2-related factor 2/antioxidant responsive element (Nrf2/ARE) small molecule agonists: qHTS cell viability counter screen in human keratinocytes (AID 1919968; active = well fitted curve in the direction sought with a large enough effect in the repeat runs; an effect the other way counts as inactive or inconclusive; note: nearly all actives have a fitted effect of over 55% in size). The method in brief:
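Stably transfected HaCaT (KeratinoSens), 1,500/well. Test agents in DMSO were applied for 23 h, 37 C/5% CO2. CellTiter-Fluor was incubated 1 h before the fluorescence read.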

Assay [2] is described as follows: Nuclear factor erythroid 2-related factor 2/antioxidant responsive element (Nrf2/ARE) small molecule agonists: luciferase reporter gene qHTS assay in human keratinocytes (AID 1919969). Note: nearly all actives have a fitted effect of over 35% in size. Note: potency is the fitted concentration of half-maximal effect.
Assay [3] addresses KiSS-1 receptor (Homo sapiens) (UniProt Q969F8). Description: Human kisspeptin (KISS1R) small molecule agonists, calcium flux assay in KISS1R-HEK293 cells (AID 1920064; active = well fitted curve in the direction sought with a large enough effect in the repeat runs; an effect the other way counts as inactive or inconclusive). The method, boiled down: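 After overnight (18 h) culture at 37 C/5% CO2, human KISS1R-HEK293 cells received calcium dye for 1 h, then test compound; emission at 540 nm (excitation 480 nm) was tracked for 3 min.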

A short description of assay [4]: p53 small molecule agonists, cell-based qHTS assay with human liver microsomes (AID 1963577).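 Note: p53 response element beta-lactamase reporter cells with liver microsomes plus NADPH.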 The method, boiled down: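 Metabolically competent format: test substances, human liver microsomes and NADPH (both 0.5 mg/mL final) incubated with p53RE-bla cells 16 h at 37 C. Beta-lactamase reporter signal then quantified by fluorescence.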
A short description of assay [5]: p53 small molecule agonists, cell-based qHTS assay with rat liver microsomes (AID 1963578). The method, boiled down: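 Each plate received p53RE-bla cells, then compound, then rat liver microsomes and NADPH (both 0.5 mg/mL final). Plates were held 16 h at 37 C, and beta-lactamase activity was detected with LiveBLAzer over 2 h.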
Assay [6] is described as follows: p53 small molecule agonists, cell-based qHTS assay with human liver microsomes: qHTS cell viability counter screen (AID 1963579). Note: nearly all actives have a fitted effect of over 45% in size. The method in brief: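 Tox21 library compounds, delivered from DMSO stocks, were tested on p53RE-bla cells together with 0.5 mg/mL human liver microsomes and 0.5 mg/mL NADPH (final) over 16 h at 37 C; CellTiter-Glo luminescence served as the cytotoxicity measure.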

The nature of assay [7]: p53 small molecule agonists, cell-based qHTS assay with rat liver microsomes: qHTS cell viability counter screen (AID 1963580). Note: nearly all actives have a fitted effect of over 45% in size. The method in brief:
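Cytotoxicity counter screen: intracellular ATP measured by CellTiter-Glo luminescence in the same wells as the beta-lactamase reporter read, on HCT-116 p53RE-bla cells exposed 16 h at 37 C to compounds with rat liver microsomes and NADPH, each 0.5 mg/mL final.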

Assay [8] is described as follows: p53 small molecule agonists, cell-based qHTS assay: qHTS cell viability counter screen (AID 1963581). Note: nearly all actives have a fitted effect of over 45% in size. The method, boiled down:
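qHTS counter screen: 16 h compound exposure at 37 C of p53RE-bla HCT-116 cells (4,000 per well, seeded 5 h prior), cell viability by ATP luminescence.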

Assay [9] is described as follows: p53 small molecule agonists, cell-based qHTS assay (AID 1963582; active = well fitted activation curve with a large enough effect in the signal ratio in the repeat runs, not every such curve was filed as active; the % refers to the signal ratio). The method in brief: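 Measured: fluorescence from cleaved LiveBLAzer substrate. System: p53RE-bla cells, 16 h compound treatment at 37 C, 2 h substrate step at room temperature.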
The target in assay [10] is 5-hydroxytryptamine receptor 2A (Homo sapiens) (UniProt P28223). Description: 5-hydroxytryptamine receptor 2A (HTR2A) small molecule antagonists, cell-based qHTS assay (AID 1963586). Note: nearly all actives have a fitted effect of over 45% in size. The method in brief: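 CHO cells stably expressing human HTR2A were plated for 18 h at 37 C, then loaded with calcium dye for 1 h. Compounds were preincubated 5 min at room temperature before DOI (4 nM solution) was added. Kinetic fluorescence was read for 3 min.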

The target is the same in assay [11]. Briefly: 5-hydroxytryptamine receptor 2A (HTR2A) small molecule agonists, cell-based qHTS assay (AID 1963587). Note: nearly all actives have a fitted effect of over 30% in size. Note: potency is the fitted concentration of half-maximal effect. The method, boiled down:
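CHO cells stably expressing human HTR2A, plated 18 h, loaded with calcium dye 1 h at 37 C. Agonist mode: compounds added and intracellular calcium fluorescence recorded kinetically for 2 min at 1 sec intervals.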

Assay [12] addresses Muscarinic acetylcholine receptor M1 (Homo sapiens) (UniProt P11229). Description: Cholinergic receptor muscarinic 1 (CHRM1) small molecule antagonists, cell-based qHTS assay (AID 1963588). Note: nearly all actives have a fitted effect of over 40% in size. Note: potency is the fitted concentration of half-maximal effect. The method, boiled down: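 Compounds were tested at 15 concentrations in three independent runs. Dye-loaded CHRM1-CHO cells were exposed 5 min at room temperature before stimulation by acetylcholine added at 50nM. Intracellular calcium was read kinetically on FDSS for 3 min.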

Assay [13] has the same target. Briefly: Cholinergic receptor muscarinic 1 (CHRM1) small molecule agonists, cell-based qHTS assay (AID 1963589). Note: nearly all actives have a fitted effect of over 35% in size. Note: potency is the fitted concentration of half-maximal effect. The method, boiled down: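 Kinetic fluorescence (1 s intervals) of calcium-sensitive dye in human M1 CHO cells after compound addition; cells pre-incubated 18 h at 37 C/5% CO2 and dye-loaded 1 h.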
Assay [14] can be described thus: cAMP Responsive Elements (CRE) small molecule agonists, cell-based qHTS assay (AID 1963590). The method, boiled down:
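Test agents in DMSO were incubated 3 h at 37 C/5% CO2 with CRE-bla HEK 293T cells seeded 18 h earlier; LiveBLAzer B/G FRET substrate was added and read after 2 h at room temperature.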

Assay [15] is described as follows: cAMP Responsive Elements (CRE) small molecule antagonists, cell-based qHTS assay (AID 1963591; active = well fitted inhibition curve with a large enough effect in the signal ratio in the repeat runs, not every such curve was filed as active; the % refers to the signal ratio). The method in brief:
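Reporter line CRE-bla HEK 293T in dialyzed-FBS DMEM; cells preincubated 18 h, treated 3 h with compound plus NKH477 (0.25 uM final); LiveBLAzer FRET, 2 h RT.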

Assay [16] addresses Beta-2 adrenergic receptor (Homo sapiens) (UniProt P07550). Briefly: Adrenergic beta2 receptor (ADRB2) small molecule antagonists, cell-based qHTS assay (AID 1963592). Note: series mostly up to about 92 µM; nearly all actives have a fitted effect of over 50% in size. The method in brief:
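Assay format: CHO-ADRB2 cells, 18-20hr seeding at 37C/5% CO2, then compound plus 1nM isoproterenol agonist mix for 0.5hr RT. Homogeneous time-resolved fluorescence cAMP detection after 1hr, expressed as 665/615 nm ratio.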

For assay [17] the target is unchanged. Description: Adrenergic beta2 receptor (ADRB2) small molecule agonists, cell-based qHTS assay (AID 1963593).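 Note: CHO cells stably overexpressing human ADRB2.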 The method, boiled down: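 CHO cells stably over-expressing ADRB2 were plated overnight at 37C, then dosed with compounds plus a stimulation mix containing 100uM IBMX and 25uM Ro-20-1724 for 0.5hr at room temperature. cAMP was measured by HTRF competition, 1hr.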

Assay [18] deals with D(2) dopamine receptor (Homo sapiens) (UniProt P14416). Briefly: Dopamine D2 receptor (DRD2) small molecule agonists, cell-based qHTS assay (AID 1963594). Note: nearly all actives have a fitted effect of over 35% in size. The method, boiled down: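 HEK293 cells stably expressing human DRD2, pre-treated with PDE inhibitor Ro20-1724 (0.1 mM final) and compound 10 min at room temperature, then stimulated with NKH477 (200nM […]) for 30 min. cAMP read by HTRF (665/620 nm).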

For assay [19] the target is unchanged. Briefly: Dopamine D2 receptor (DRD2) small molecule antagonists, cell-based qHTS assay (AID 1963595; active = well fitted inhibition curve with a large enough effect in the signal ratio in the repeat runs, with a control signal flat; the % refers to the signal ratio). The method in brief:
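HEK293 cells stably expressing DRD2 were preincubated with 0.1 mM Ro20-1724, then with compound for 10 min at room temperature. Cells were stimulated with 200 nM NKH477 plus 12 nM quinpirole for 30 min, and cAMP was read by HTRF.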

Assay [20] is described as follows: G protein-coupled receptor (GPCR) small molecule agonists, calcium flux assay: HEK293 wild type cell line counter screen (AID 1920065). The method, boiled down:
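Following 18 h incubation at 37 C/5% CO2, plates got calcium dye for 1 h; compounds, ATP or DMSO were then pinned in and fluorescence followed kinetically (480/540 nm).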

“And” between values parts separate entries of the source, which are not always exact repeats. Equal entries are not always repeated. Results filed as inconclusive are left out. More than one record can exist for a structure, and the calls need not agree. The source made the active and inactive calls. Unless noted, calls come from the whole dose curve.

The results in this text go back to PubChem BioAssay (Tox21).

KiSS-1 receptor (Homo sapiens), sequence (Q969F8 whole entry, looked up): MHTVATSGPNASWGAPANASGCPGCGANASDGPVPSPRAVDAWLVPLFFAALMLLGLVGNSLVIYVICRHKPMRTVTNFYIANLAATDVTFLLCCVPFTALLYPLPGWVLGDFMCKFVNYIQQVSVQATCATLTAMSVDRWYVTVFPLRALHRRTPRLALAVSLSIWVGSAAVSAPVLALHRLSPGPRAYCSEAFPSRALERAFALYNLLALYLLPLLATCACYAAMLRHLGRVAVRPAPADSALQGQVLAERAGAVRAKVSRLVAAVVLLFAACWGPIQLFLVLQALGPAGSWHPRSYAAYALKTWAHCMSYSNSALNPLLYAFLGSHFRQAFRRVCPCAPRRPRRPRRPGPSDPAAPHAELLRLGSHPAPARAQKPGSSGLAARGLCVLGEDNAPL
D(2) dopamine receptor (Homo sapiens), sequence (P14416 whole entry, looked up): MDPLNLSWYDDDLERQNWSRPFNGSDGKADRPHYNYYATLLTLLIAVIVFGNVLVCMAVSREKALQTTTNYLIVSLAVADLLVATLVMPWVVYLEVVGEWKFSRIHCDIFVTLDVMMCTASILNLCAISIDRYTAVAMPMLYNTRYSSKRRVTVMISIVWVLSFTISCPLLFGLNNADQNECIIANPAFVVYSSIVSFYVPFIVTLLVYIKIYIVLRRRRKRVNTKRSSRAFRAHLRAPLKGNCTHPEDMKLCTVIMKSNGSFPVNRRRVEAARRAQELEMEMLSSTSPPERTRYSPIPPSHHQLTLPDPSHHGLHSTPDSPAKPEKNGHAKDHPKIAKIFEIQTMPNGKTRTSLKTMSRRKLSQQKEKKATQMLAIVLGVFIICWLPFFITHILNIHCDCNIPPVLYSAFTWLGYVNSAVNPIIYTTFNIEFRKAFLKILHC
5-hydroxytryptamine receptor 2A (Homo sapiens), sequence (P28223 whole entry, looked up): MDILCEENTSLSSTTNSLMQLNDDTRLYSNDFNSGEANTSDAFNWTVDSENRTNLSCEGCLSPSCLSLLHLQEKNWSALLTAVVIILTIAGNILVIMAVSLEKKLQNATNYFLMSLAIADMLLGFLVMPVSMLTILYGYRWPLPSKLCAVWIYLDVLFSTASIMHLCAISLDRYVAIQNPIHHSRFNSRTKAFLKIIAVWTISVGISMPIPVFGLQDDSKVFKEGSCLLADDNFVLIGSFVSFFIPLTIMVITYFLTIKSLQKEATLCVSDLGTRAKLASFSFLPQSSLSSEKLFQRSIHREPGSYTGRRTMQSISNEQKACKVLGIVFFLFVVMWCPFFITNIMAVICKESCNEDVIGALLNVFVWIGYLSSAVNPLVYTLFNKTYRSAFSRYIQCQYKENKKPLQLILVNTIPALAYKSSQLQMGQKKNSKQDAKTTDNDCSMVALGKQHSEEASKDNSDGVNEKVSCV
Beta-2 adrenergic receptor (Homo sapiens), sequence (P07550 whole entry, looked up): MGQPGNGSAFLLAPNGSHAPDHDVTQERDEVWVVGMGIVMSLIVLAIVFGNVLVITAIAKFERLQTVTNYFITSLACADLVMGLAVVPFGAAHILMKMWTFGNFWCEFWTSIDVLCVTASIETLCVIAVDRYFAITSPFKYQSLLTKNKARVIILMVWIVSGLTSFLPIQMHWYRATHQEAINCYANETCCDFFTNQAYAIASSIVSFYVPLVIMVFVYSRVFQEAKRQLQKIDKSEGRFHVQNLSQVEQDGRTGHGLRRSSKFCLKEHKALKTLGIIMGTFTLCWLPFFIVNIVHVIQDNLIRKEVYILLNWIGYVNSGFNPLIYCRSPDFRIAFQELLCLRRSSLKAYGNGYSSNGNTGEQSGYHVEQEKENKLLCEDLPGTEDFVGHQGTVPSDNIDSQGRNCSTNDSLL
Muscarinic acetylcholine receptor M1 (Homo sapiens), sequence (P11229 whole entry, looked up): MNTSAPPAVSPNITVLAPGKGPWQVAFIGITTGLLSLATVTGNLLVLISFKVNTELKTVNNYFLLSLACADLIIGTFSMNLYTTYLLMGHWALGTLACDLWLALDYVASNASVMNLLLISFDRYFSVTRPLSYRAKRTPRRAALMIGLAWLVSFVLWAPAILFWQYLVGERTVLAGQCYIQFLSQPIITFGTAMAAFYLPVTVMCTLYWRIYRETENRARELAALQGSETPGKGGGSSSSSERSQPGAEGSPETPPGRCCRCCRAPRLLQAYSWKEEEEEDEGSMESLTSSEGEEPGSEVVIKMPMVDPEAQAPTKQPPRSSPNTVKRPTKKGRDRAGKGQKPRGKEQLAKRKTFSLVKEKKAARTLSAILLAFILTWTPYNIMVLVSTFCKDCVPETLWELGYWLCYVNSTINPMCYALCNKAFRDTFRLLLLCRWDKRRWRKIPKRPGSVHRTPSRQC

On to `CC(C)N=C(N)/N=C(\N)Nc1ccc(Cl)cc1`, for which the Potency result in [1], in assay [2], in assay [3], in assay [4], in assay [5] and in assay [6] was “inactive” throughout. The Potency result in [7], in [8], in assay [9], in [10], in assay [11] and in [13] was “inactive” in each case. Also, the Potency entry in [14], in assay [15], in assay [16], in assay [17], in assay [18] and in [19] was “inactive” throughout. The Potency in assay [12] was 729 nM (active).

Take `CCSC(=O)N(CC)CC`: the Potency result in assay [1], in assay [3], in assay [20], in assay [4], in assay [5] and in [6] was “inactive” each time. In addition, the Potency entry in assay [7], in [8], in assay [9], in assay [10], in [11] and in assay [12] was “inactive” throughout. Further, the Potency entry in assay [13], in assay [14], in assay [15], in assay [16], in assay [17] and in [18] was “inactive” throughout. For the same compound, in assay [19], the Potency entry is “inactive”.

With `Nc1ccccc1N`, the Potency entry in assay [1], in assay [4], in [5], in assay [7], in [8] and in assay [9] was “inactive” throughout. In addition, the Potency result in assay [10], in assay [12], in [16], in assay [18] and in assay [19] was “inactive” throughout. Besides, the Potency in [2] was 31.4 µM (active) and 7.7 µM (active); in assay [11], 50.1 µM (active) and 30.9 µM (active); in [13] it was 56.2 µM (active) and inactive.

Consider `COc1ccc2cc1Oc1cc3c(cc1OC)CC[N+](C)(C)[C@H]3Cc1ccc(cc1)Oc1c(OC)c(OC)cc3c1[C@@H](C2)[N+](C)(C)CC3`, for which the Potency result in assay [1], in assay [3], in assay [20], in assay [4], in [5] and in assay [6] was “inactive” each time. In addition, the Potency entry in [7], in assay [8], in assay [9], in assay [10], in [11] and in assay [12] was “inactive” each time. The Potency result in assay [13], in [14], in [15], in [16], in [17] and in assay [18] was “inactive” in each case. In assay [19], the Potency result was “inactive”.

Turning to `CC(C)NC(=O)c1ccccc1N`, the Potency entry in assay [1], in assay [2], in [3], in assay [4], in assay [6] and in assay [7] was “inactive” in each case. The Potency entry in [8], in assay [9], in [10], in [11], in assay [12] and in assay [13] was “inactive” in each case. In addition, the Potency result in [14], in assay [15], in assay [16], in [18] and in assay [19] was “inactive” in each case.

As to `OCCOCCOCCOCCOCCO`, the Potency result in assay [1], in assay [3], in assay [20], in [4], in [5] and in [6] was “inactive” throughout. Further, the Potency entry in assay [7], in assay [8], in assay [9], in assay [10], in assay [11] and in assay [12] was “inactive” each time. Further, the Potency entry in [13], in assay [14], in assay [15], in assay [16], in [17] and in assay [18] was “inactive” each time. In addition, the Potency entry in assay [19] is “inactive”.

As for `NC(=O)NNc1ccccc1`, the Potency result in assay [1], in [3], in assay [20], in [4], in [5] and in assay [6] was “inactive” in each case. The Potency entry in assay [7], in [8], in [9], in assay [10], in assay [11] and in assay [12] was “inactive” each time. The Potency result in [13], in assay [14], in assay [15], in [16], in assay [17] and in assay [18] was “inactive” in each case. For the same compound, the Potency result in assay [19] is “inactive”.
